“And” between values parts separate entries of the source, which are not always exact repeats. Equal entries are not always repeated. The source made the active and inactive calls. Unless noted, how the calls were made is not given here.
What was measured:
[1] = tested on: Aerobactin synthetase IucA (Klebsiella pneumoniae, hypervirulent); assay: biochemical IucA inhibition screen of LOPAC library by absorbance (AID 1346212); details: IucA enzyme assay, absorbance (OD) readout; stronger effect = lower value;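 tested at 8 µM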;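 further: 100% = no compound wells and 0% = no enzyme wells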
[2] = compounds altering viability of human ES cells (AID 493140); details: human embryonic stem cell survival screen; stronger effect = higher value;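 further: cells exposed to compounds for four days before counting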
[3] = viability loss with induced miR-34 in A549 – imaging, A549 dox-inducible miR-34, nuclei and caspase counts, primary screen (AID 1347080;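 active means compounds whose cell count with miR-34 switched on is under 0.7 times the count with it off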); details: A549 miR-34 inducible, Hoechst nuclei count, 48 h
[4] = chitosan synthesis blockers in C. neoformans – flow cytometry, Cibacron Brilliant Red staining (AID 1347148); details: Cryptococcus neoformans chitosan, stronger effect = lower value; at 10 µM unless noted;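 further: compound exposure lasted three days at 37 degrees C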
[5] = compounds altering circadian rhythm period length – cell-based, LOPAC library, luminescence reporter (AID 2774); details: circadian reporter cells, at 7 µM, actives lie on both sides;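 further: values are relative to mean of DMSO wells on each plate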
[6] = tested on: Hepatitis C virus NS3 helicase; assay: blockers of NS3h binding to ssDNA – biochemical, fluorescence polarization, LOPAC1280 library, primary screen (AID 687035; in the data active means inhibition above about 37%); details: Purified HCV NS3 helicase, Cy5-dT15 ssDNA binding fluorescence polarization; stronger effect = higher value; concentration not given here
[7] = compounds altering Cy5-DNA-NS3h complex signal – biochemical, LOPAC1280, artefact control for HCV NS3 helicase inhibitor project (AID 687037); details: Cy5-DNA-NS3h complex fluorescence interference counterscreen
[8] = blockers of cellular phospholipid synthesis – cell-based, LOPAC library, screen 4, primary screen (AID 1347384); details: animal cells, phospholipid biosynthesis inhibition screen; at 10 µM
[9] = MELAS cybrid and Rieske KO viability enhancers – cell-based, MELAS cybrids, Rieske KO mouse fibroblasts, CellTiter-Glo, primary screen (AID 1508586;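 active means mean z-score across replicates of 1.96 or higher in either the MELAS or the Rieske mutant cell line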;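 further: z relative to plate mean and SD of compound and empty wells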); details: low glucose
[10] = galactose survival enhancers in mitochondrial complex I cybrids – cell-based, galactose medium, ATP luminescence, primary screen (AID 1645843;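 active means z-score of at least 1.8 in each of two replicates, scored against plate mean and spread of sample wells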;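 further: positive z means more ATP and so rescue of galactose-driven cybrid death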); details: complex I mutant cybrid cells, 72 h, stronger effect = higher value
[11] = P. berghei load reduction in hepatocytes – cell-based, HepG2, luciferase luminescence, HepG2 viability, primary screen (AID 624349; in the data active means parasite load remaining mostly below about 12%, no sharp cut-off; inactive means mostly above about 10%;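 further: 100% = mean of DMSO negative control wells on the same plate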); details: P. berghei liver stage in HepG2, luciferase luminescence, concentration not given here; parasite load remaining: stronger effect = lower value; viability: measured here: HepG2 viability without parasites
[12] = measured here: relative caspase fold change +Dox/-Dox
[13] = measured here: total cells with miR-34 induction, stronger effect = lower value
[14] = measured here: total cells without miR-34 induction

Q: With CC[N+](CC)(CC)CCOc1ccc(/C=C/c2ccccc2)cc1 as the compound, how does the remaining activity [1] read?
A: 118% (inactive)

Q: With c1ccc(C2CN3CCSC3=N2)cc1 (stereo unspecified) as the compound, how does the remaining activity [1] read?
A: 92.5% (inactive)

Q: Which remaining activity [1] does the source give for N[C@@H](CC(=O)O)C(=O)O here?
A: 111% (inactive)

Q: With Cc1cc(NC(=O)Nc2ccc3c(ccn3C)c2)sn1 as the compound, how does the remaining activity [1] read?
A: 122% (inactive)

Q: For COc1[nH]c2ccc(F)cc2c1C(=O)OCC1CCN(CCNS(C)(=O)=O)CC1, which remaining activity [1] is on record?
A: 124% (inactive)

Q: For O=C(O)Cc1c[nH]c2ccc(O)cc12, which remaining activity [1] is on record?
A: 101% (inactive)

Q: Which remaining activity [1] does the source give for CCCn1c(=O)c2[nH]c(-c3ccc(OCC(=O)Nc4ccc(C#N)cc4)cc3)nc2n(CCC)c1=O here?
A: 109% (inactive)

Q: With C[C@]12CC[C@@H]3c4ccc(O)cc4CC[C@H]3[C@@H]1CC[C@@H]2O as the compound, how does the remaining activity [1] read?
A: 99.8% (inactive)

Q: Which remaining activity [1] does the source give for CC(C)COC(=O)OCN1C(=O)CN(CCN2CC(=O)N(COC(=O)OCC(C)C)C(=O)C2)CC1=O here?
A: 96.8% (inactive)

Q: For CC(C)NC[C@H](O)COc1cccc2[nH]ccc12, which remaining activity [1] is on record?
A: 116% (inactive)

Q: Which remaining activity [1] does the source give for Cc1cc2c(cc1Cl)N(C(=O)Nc1cccc3ncccc13)CC2 here?
A: 103% (inactive)

Q: With Cc1ccc(O)c(N=Nc2ccccc2)n1 as the compound, how does the remaining activity [1] read?
A: 82.6% (inactive)

Q: For Nc1cc(Cl)c(NC2=NCCN2)c(Cl)c1, which remaining activity [1] is on record?
A: 118% (inactive)

Q: Which remaining activity [1] does the source give for O=C(c1ccc(OCCCc2cnc[nH]2)cc1)C1CC1 here?
A: 100% (inactive)

Q: Which remaining activity [1] does the source give for Nc1ccc(N2C(=O)c3ccccc3C2=O)c(Cl)c1 here?
A: 105% (inactive)

Q: With CO/N=C(\C(=O)N[C@@H]1C(=O)N2C(C(=O)O)=C(CSc3nc(=O)c(=O)[nH]n3C)CS[C@H]12)c1csc(N)n1 as the compound, how does the remaining activity [1] read?
A: 117% (inactive)

Q: For CC(=O)[C@H]1CCC2C3CC=C4C[C@@H](OS(=O)(=O)O)CC[C@]4(C)C3CC[C@@]21C (stereo partly specified), which remaining activity [1] is on record?
A: 107% (inactive)

Q: Which remaining activity [1] does the source give for C[C@@H](N)C1CCC(C(=O)Nc2ccncc2)CC1 (stereo partly specified) here?
A: 107% (inactive)

Q: For CC(C)C[C@H](NP(=O)(O)O[C@@H]1O[C@@H](C)[C@H](O)[C@@H](O)[C@H]1O)C(=O)N[C@@H](Cc1c[nH]c2ccccc12)C(=O)O, which remaining activity [1] is on record?
A: 89.8% (inactive)

Q: Which remaining activity [1] does the source give for CN(C)CC/C=C1/c2ccccc2Sc2ccc(Cl)cc21 here?
A: 115% (inactive)

Q: Which remaining activity [1] does the source give for O=c1[nH]ccc2c(O)cccc12 here?
A: 117% (inactive)

Q: Which remaining activity [1] does the source give for CC(C)[N+]1(C)[C@@H]2CC[C@H]1CC(OC(=O)C(CO)c1ccccc1)C2 (stereo partly specified) here?
A: 118% (inactive)

Q: Which remaining activity [1] does the source give for NC(N)=NC(=O)c1nc(Cl)c(N2CCCCCC2)nc1N here?
A: 120% (inactive)

Q: Which remaining activity [1] does the source give for CC(=O)NNC(=O)N1Cc2ccccc2Oc2ccc(Cl)cc21 here?
A: 105% (inactive)

Q: Which remaining activity [1] does the source give for COc1nc(C)nc(Cl)c1NC1=NCCN1 here?
A: 119% (inactive)

Q: Which remaining activity [1] does the source give for CC(=O)N[C@H](C(=O)O)C(C)(C)SN=O here?
A: 117% (inactive)

Q: For Oc1cc(O)cc(/C=C/c2ccc(O)c(O)c2)c1, which remaining activity [1] is on record?
A: 125% (inactive)

Q: For C[C@]12C=CC(=O)C=C1CC[C@@H]1C2=CC[C@]2(C)[C@@H](C(=O)CN3CCN(c4cc(N5CCCC5)nc(N5CCCC5)n4)CC3)CC[C@@H]12, which remaining activity [1] is on record?
A: 102% (inactive)

Q: Which remaining activity [1] does the source give for C[C@@H]1C(=O)NC2=Nc3cccc(Cl)c3CN21 here?
A: 121% (inactive)

Q: Which remaining activity [1] does the source give for Cc1cc(Cn2cnc3c2C[C@@H](C(=O)O)N(C(=O)C(c2ccccc2)c2ccccc2)C3)ccc1N here?
A: 112% (inactive)

Q: Which remaining activity [1] does the source give for CC[C@@H]1Cc2cc(O)ccc2C2=C1c1ccc(O)cc1C[C@H]2CC here?
A: 89.7% (inactive)

Q: Which remaining activity [1] does the source give for c1cc(CN2CCCCC2)cc(OCCCNc2nc3ccccc3s2)c1 here?
A: 101% (inactive)

Q: With NC1CCN(c2cccc(Cl)n2)CC1 as the compound, how does the remaining activity [1] read?
A: 104% (inactive)

Q: With CCN(CC)CCCCCCCCOC(=O)c1cc(OC)c(OC)c(OC)c1 as the compound, how does the remaining activity [1] read?
A: 100% (inactive)

Q: For C[N+](C)(CCCCCC[N+](C)(C)CCCN1C(=O)c2cccc3cccc(c23)C1=O)CCCN1C(=O)c2cccc3cccc(c23)C1=O, which remaining activity [1] is on record?
A: 100% (inactive)

Q: Which remaining activity [1] does the source give for CC(C)(C)c1ccc(C(O)CCCN2CCC(C(O)(c3ccccc3)c3ccccc3)CC2)cc1 (stereo unspecified) here?
A: 101% (inactive)

Q: With CCCn1c(=O)c2c(ncn2C)n(CCC)c1=O as the compound, how does the remaining activity [1] read?
A: 110% (inactive)

Q: For CNCC[C@H](Oc1ccc(C(F)(F)F)cc1)c1ccccc1, which remaining activity [1] is on record?
A: 93.6% (inactive)

Q: For NC[C@@H]1O[C@H](C23CC4CC(CC(C4)C2)C3)Cc2c1ccc(O)c2O, which remaining activity [1] is on record?
A: 111% (inactive)

Q: For Cn1cc(C(=O)OCC2CCN(CCNS(C)(=O)=O)CC2)c2ccccc21, which remaining activity [1] is on record?
A: 104% (inactive)

Q: With Cc1ccc(S(=O)(=O)/C=C/C#N)cc1 as the compound, how does the remaining activity [1] read?
A: 100% (inactive)

Q: With N#CC(C#N)=C(N)/C(C#N)=C/c1ccc(O)cc1 as the compound, how does the remaining activity [1] read?
A: 117% (inactive)

Q: Which survival [2] does the source give for N#C/C(=C\c1ccc(O)c(O)c1)C(N)=S here?
A: 132 (inactive)

Q: And the remaining activity [1]?
A: 89.1% (inactive)

Q: And the fold change ([3]; stronger effect = lower value)?
A: 0.909 (inactive)

Q: And the fold change [3, 12]?
A: 1.22

Q: And the cell count [3, 13]?
A: 4790

Q: And the cell count [3, 14]?
A: 5270

Q: And the fold fluorescence [4]?
A: 5.68 [at 227 µM] (inactive)

Q: What does the source list for CC(C)(C)c1cc(C=C(C#N)C#N)cc(C(C)(C)C)c1O?
A: period change [5]: 1.05 h (inactive); survival [2]: 76 (inactive); inhibition [6]: 0% (inactive); fluorescence ratio (interference) [7]: 1 (inactive); remaining activity [1]: 101% (inactive); fold change ([3]; stronger effect = lower value): 1.14 (inactive) and 1.05 (inactive) and 0.984 (inactive); fold change [3, 12]: 0.636 and 2.12 and 0.899; cell count [3, 13]: 1430 and 1570 and 1940; cell count [3, 14]: 1250 and 1490 and 1970; fold fluorescence [4]: 9.17 [at 177.1 µM] (inactive); outcome [8]: active; z-score ([9]; MELAS cybrid survival, CellTiter-Glo 48 h, stronger effect = higher value): 0.224 (inactive); z-score ([9]; Rieske KO mouse fibroblast survival, CellTiter-Glo 72 h): -0.362; z-score [10]: -1.27 (inactive)

Q: For CN1CCc2cc(O)cc3c2[C@H]1Cc1ccc(O)c(O)c1-3, which period change [5] is on record?
A: 0.03 h (inactive)

Q: What about the inhibition [6] of the same compound?
A: -2% (inactive)

Q: What about the fluorescence ratio (interference) [7] of the same compound?
A: 1 (inactive)

Q: And the remaining activity [1]?
A: 101% (inactive)

Q: And the fold change ([3]; stronger effect = lower value)?
A: 1.01 (inactive)

Q: What about the fold change [3, 12] of the same compound?
A: 1.15

Q: And the cell count [3, 13]?
A: 9530

Q: What about the cell count [3, 14] of the same compound?
A: 9390

Q: What about the outcome [8] of the same compound?
A: inactive

Q: And the z-score [10]?
A: -1.03 (inactive)

Q: Which period change [5] does the source give for CCn1cnc2c(Nc3cccc(Cl)c3)nc(N[C@@H]3CCCC[C@@H]3N)nc21 here?
A: 0.275 h (inactive)

Q: And the parasite load remaining [11]?
A: 33.4% (inactive)

Q: What about the viability [11] of the same compound?
A: 108%

Q: And the inhibition [6]?
A: -2% (inactive)

Q: And the fluorescence ratio (interference) [7]?
A: 0.9 (inactive)

Q: And the remaining activity [1]?
A: 98.9% (inactive)

Q: And the fold change ([3]; stronger effect = lower value)?
A: 0.982 (inactive)

Q: What about the fold change [3, 12] of the same compound?
A: 0.968

Q: And the cell count [3, 13]?
A: 797

Q: And the cell count [3, 14]?
A: 812

Q: What about the outcome [8] of the same compound?
A: inactive

Q: And the z-score [10]?
A: -1.48 (inactive)

Q: With CC1(C(=O)O)C2CCC(O2)C1(C)C(=O)O (stereo unspecified) as the compound, how does the period change [5] read?
A: 0.3 h (inactive)

Q: And the survival [2]?
A: 0.417 (inactive)

Q: And the inhibition [6]?
A: -5% (inactive)

Q: And the fluorescence ratio (interference) [7]?
A: 1 (inactive)

Q: And the remaining activity [1]?
A: 118% (inactive)

Q: What about the fold change ([3]; stronger effect = lower value) of the same compound?
A: 0.789 (inactive)

Q: And the fold change [3, 12]?
A: 1.91

Q: And the cell count [3, 13]?
A: 286

Q: And the cell count [3, 14]?
A: 362

Q: What about the outcome [8] of the same compound?
A: inactive

Q: And the z-score [10]?
A: -1.46 (inactive)

Source: PubChem BioAssay
